# Among all 39,000 compounds or so, about 3,300 (8.5%) were called active. Shown is part of a subset that was picked to be rich in actives.
# System: HepG2
# Test: cytotoxicity call (relative viability < 0.9)
# Conditions: 10 µM
row,SMILES,cytotoxicity call
1,C[C@@H]1CN([C@H](C)CO)C(=O)c2cc(NC(=O)Cn3cnnn3)ccc2O[C@H]1CN(C)S(=O)(=O)c1cccs1,inactive
2,C[C@@H]1CN([C@@H](C)CO)S(=O)(=O)c2ccc(Br)cc2O[C@H]1CN(C)CC1CCOCC1,inactive
3,CC(=O)NCCCC[C@@H]1NC(=O)[C@@H]2C[C@H](C(=O)NCCCCCN)[C@H](c3ccc(O)cc3)N2C1=O,inactive
4,C[C@H]1CN([C@@H](C)CO)C(=O)c2cc(C#CCc3ccccc3)cnc2O[C@H]1CN(C)C(=O)Cc1cccnc1,inactive
5,C[C@H](CO)N1C[C@H](C)[C@@H](CN(C)Cc2ccc(-c3ccccc3)cc2)Oc2ccc(NC(=O)Nc3ccccc3)cc2C1=O,active
6,C[C@@H]1CN([C@H](C)CO)C(=O)Cc2cc(NC(=O)Nc3ccc4c(c3)OCO4)ccc2O[C@@H]1CN(C)Cc1ccc(C(=O)Nc2ccccc2N)cc1,active
7,C[C@@H]1CN([C@H](C)CO)C(=O)c2cc(NS(=O)(=O)c3ccc(Cl)cc3)ccc2O[C@@H]1CN(C)C(=O)Nc1ccc(C(F)(F)F)cc1,active
8,C[C@@H]1CN([C@H](C)CO)C(=O)c2cc(C#CCN(C)C)cnc2O[C@H]1CN(C)Cc1ccc2c(c1)OCO2,inactive
9,C[C@@H]1CN([C@@H](C)CO)C(=O)Cc2cc(NC(=O)Nc3ccccc3)ccc2O[C@H]1CN(C)Cc1ccc(C(F)(F)F)cc1,active
10,O=c1c(O)c(-c2ccc(O)c(O)c2)oc2cc(O)ccc12,active
11,COc1cccc(NC(=O)N(C)C[C@@H]2Oc3ncc(C#Cc4ccncc4)cc3C(=O)N([C@@H](C)CO)C[C@@H]2C)c1,inactive
12,COc1ccc(S(=O)(=O)N2C[C@@H](O)COC[C@H]3O[C@H](CC(=O)N[C@@H]4CCN(Cc5ccccc5)C4)CC[C@@H]32)cc1,inactive
13,O=C(O)[C@@H](O)c1ccccc1,inactive
14,C[C@@H]1CN([C@H](C)CO)C(=O)Cc2cc(NC(=O)c3ccncc3)ccc2O[C@@H]1CN(C)Cc1ccc(-c2ccccc2)cc1,active
15,C[C@@H]1CCCCO[C@@H](CN(C)C(=O)NC2CCCCC2)[C@H](C)CN([C@H](C)CO)C(=O)c2cc(NC(=O)Nc3ccc4c(c3)OCO4)ccc2O1,inactive
16,C[C@H](CO)N1C[C@H](C)[C@@H](CN(C)S(C)(=O)=O)OCCCC[C@H](C)Oc2ccc(NC(=O)c3ccncc3)cc2C1=O,inactive
17,C[C@H](CO)N1C[C@H](C)[C@H](CN(C)S(=O)(=O)c2ccc(F)cc2)Oc2ccc(NC(=O)Nc3ccc(C(F)(F)F)cc3)cc2C1=O,inactive
18,COc1ccc(S(=O)(=O)N(C)C[C@H]2Oc3c(NS(C)(=O)=O)cccc3C(=O)N([C@@H](C)CO)C[C@H]2C)cc1,inactive
19,C[C@H]1CN([C@@H](C)CO)C(=O)Cc2cc(NC(=O)Nc3cccc4ccccc34)ccc2O[C@H]1CN(C)Cc1ccc(Oc2ccccc2)cc1,active
20,O=C(C[C@@H]1C=C[C@H](NC(=O)c2cnccn2)[C@@H](CO)O1)NCc1ccccc1F,inactive
21,C[C@@H]1CN([C@H](C)CO)C(=O)c2cccc(NC(=O)Nc3ccc(C(F)(F)F)cc3)c2O[C@H]1CN(C)Cc1ccc(C(F)(F)F)cc1,active
22,COc1ccc(NC(=O)Nc2ccc3c(c2)C(=O)N([C@H](C)CO)C[C@@H](C)[C@@H](CN(C)C(=O)Nc2cccc4ccccc24)O3)cc1,inactive
23,C[C@H]1CCCCO[C@@H](CN(C)C(=O)Nc2ccc(C(F)(F)F)cc2)[C@@H](C)CN([C@@H](C)CO)C(=O)c2cc(NS(=O)(=O)c3cn(C)cn3)ccc2O1,inactive

row,SMILES,cytotoxicity call
1,C[C@@H]1CCCCO[C@H](CN(C)Cc2ccc(Cl)c(Cl)c2)[C@H](C)CN([C@@H](C)CO)C(=O)c2cc(NS(=O)(=O)c3ccccc3)ccc2O1,inactive
2,C[C@@H]1CN([C@@H](C)CO)S(=O)(=O)c2ccc(-c3ccc(F)cc3)cc2O[C@H]1CN(C)C(=O)C1CCOCC1,inactive
3,CCOC(=O)C1=NNC[C@@H]1C(=O)OCC,inactive
4,CC(O)C(=O)[O-].[NH4+] (stereo unspecified),inactive
5,C[C@H](CO)N1C[C@H](C)[C@@H](CN(C)Cc2ccc(Oc3ccccc3)cc2)Oc2ccc(NC(=O)Cc3ccccc3)cc2C1=O,inactive
6,C[C@@H]1CCCCO[C@@H](CN(C)S(=O)(=O)c2cccs2)[C@@H](C)CN([C@@H](C)CO)C(=O)c2cc(NC(=O)Nc3ccc(C(F)(F)F)cc3)ccc2O1,inactive
7,O=C(C[C@H]1C=C[C@H](NC(=O)CN2CCOCC2)[C@@H](CO)O1)NCc1cccc(F)c1,inactive
8,C[C@@H]1CN([C@@H](C)CO)C(=O)Cc2cc(NC(=O)Cc3ccccc3)ccc2O[C@@H]1CN(C)S(=O)(=O)c1ccc(F)cc1,inactive
9,O=C(Nc1cccc(C(F)(F)F)c1)c1ccc2ccccc2c1,active
10,CCCCC(=O)C1CCC(c2ccc(Cl)cc2)CC1 (stereo unspecified),inactive
11,CC(C)NC(=O)Nc1ccc2c(c1)CC(=O)N([C@H](C)CO)C[C@@H](C)[C@@H](CN(C)S(=O)(=O)c1ccccc1)O2,inactive
12,C[C@@H]1CN([C@@H](C)CO)C(=O)c2c(c3ccccc3n2C)-c2ccccc2CO[C@H]1CN(C)Cc1ccccc1C(F)(F)F,inactive
13,NC[C@@H](O)c1ccsc1,inactive
14,OC[C@@H]1O[C@H](O)[C@H](O)[C@H](O[C@@H]2O[C@H](CO)[C@H](O)[C@H](O[C@@H]3O[C@H](CO)[C@@H](O)[C@H](O)[C@@H]3O)[C@H]2O)[C@H]1O,inactive
15,C[C@@H]1CCCCO[C@@H](CN(C)Cc2ccc(C(F)(F)F)cc2)[C@H](C)CN([C@H](C)CO)C(=O)c2cc(NS(=O)(=O)c3cn(C)cn3)ccc2O1,inactive
16,Cc1n[nH]c(NCc2ccco2)nc1=O,inactive
17,C[C@@H]1CCCCO[C@@H](CN(C)CC2CC2)[C@H](C)CN([C@H](C)CO)C(=O)c2cc(NC(=O)Nc3ccc(F)cc3)ccc2O1,inactive
18,Cc1noc(C)c1NC(=O)Nc1cccc2c1O[C@@H](CN(C)Cc1ccc(C(=O)Nc3ccccc3N)cc1)[C@H](C)CN([C@@H](C)CO)C2=O,inactive
19,C[C@@H]1CN([C@@H](C)CO)C(=O)c2cc(NC(=O)c3ccccc3)ccc2O[C@@H](C)CCCCO[C@H]1CN(C)C(=O)Cc1ccccc1,inactive
20,C=CC(C1=CC(=O)C=CC1=O)c1ccccc1 (stereo unspecified),active
21,C[C@H]1CN([C@@H](C)CO)S(=O)(=O)c2ccc(C#Cc3ccncc3)cc2O[C@@H]1CN(C)C(=O)C1CCOCC1,active
22,C[C@@H]1CCCCO[C@@H](CN(C)C(=O)Cc2ccccc2)[C@@H](C)CN([C@H](C)CO)C(=O)c2cc(NC(=O)C3CCCCC3)ccc2O1,inactive
23,Cc1ccc(S(=O)(=O)N(C)C[C@H]2OCCCC[C@H](C)Oc3ccc(NC(=O)Cc4ccccc4)cc3C(=O)N([C@@H](C)CO)C[C@H]2C)cc1,inactive
